# Rows were chosen to be rich in hits. Some 15% of all compounds tested hit in one or more screens of this group.
# Pf growth 96h: P. falciparum growth inhibition at 96 hour, primary screen for plastid delayed-death inhibitors | P. falciparum luciferase reporter growth, 96 h | Potency, µM (titrated, usually from 28.7 µM), for inactives: top-dose activity change, negative = inhibition, actives largely listed as inhibitors | hit rate 6.9% among 320,000; further: potency means the concentration at half of the fitted maximal effect; on the % scale 0 is the no-effect control and ±100 the full control effect
#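 Delayed-death screen, second-generation endpoint: infected erythrocytes, 2% hematocrit, 0.05% parasitemia final; 96 hours at 37 C, 5% CO2; luciferase detection reagent; luminescence decrease equals reduced growth.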
# Sm TGR inh: S. mansoni TGR enzyme inhibition | Q962Y6 | purified TGR, DTNB reduction, TNB absorbance 405 nm | Potency, µM (series often up to 114 µM), for inactives: top-dose activity change, negative = inhibition, most hits filed as inhibitors | hit rate 3% among 360,000; further: potency means the concentration at half of the fitted maximal effect; on the % scale 0 is the no-effect control and ±100 the full control effect; nearly all actives have a fitted effect of over 60% in size
#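 TGR 20 nM + NADPH 100 uM (dispensed conc.), cpd preinc 15 min RT; start with NADPH (500 uM addition) then DTNB (15 mM addition). Kinetic TNB absorbance, 405 nm filter. Four-parameter Hill fit across titration.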
# HCMV inh: inhibitors of human cytomegalovirus. HFF cells, HCMV-luciferase reporter, 72 h; hits give low values. hit rate 4.5% among 410,000. AID 1259415. activity change, negative = inhibition, % at 57.5 µM; in the data active means activity change below about -60%; inconclusive means no clear call, values can overlap the other calls; inactive means above about -39%; further: on the % scale 0 is the no-effect control and ±100 the full control effect
#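 Human foreskin fibroblasts infected with luciferase-reporter HCMV at MOI 1 PFU/cell, compounds at two doses. Luciferase measured 72 h post infection; normalized to buffer-only basal and Salinomycin (10uM) controls.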
# HCV inhibitor: inhibitors of hepatitis C virus infection | Huh7.5.1 HCVcc-Cre infection, luciferase reporter, 44 h | hit rate 3.4% among 340,000 | AID 651820 | Potency, µM (titrated, usually from 41.8 µM), for the others: top-dose activity change, negative = inhibition, usual class: inhibitors; further: potency means the concentration at half of the fitted maximal effect; on the % scale 0 is the no-effect control and ±100 the full control effect
#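 Compounds are dispensed onto cells plated 4 h earlier at 1,000 per well, with HCVcc-Cre virus (about 0.5 moi) added next. Following 44 h of culture, luminescent signal is measured for 15 sec after 15 min with substrate at room temperature.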
# Pf growth 48h: P. falciparum growth inhibition at 48 hours (one generation) | AID 504832 | Potency, µM (highest dose often 28.7 µM), for inactives: at the highest dose activity change, negative = inhibition, usual class: inhibitors | hit rate 5.9% among 310,000 | P. falciparum luciferase growth in erythrocytes, 48 h; further: potency means the concentration at half of the fitted maximal effect; on the % scale 0 is the no-effect control and ±100 the full control effect
#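 Erythrocytes infected with P. falciparum carrying an integrated firefly luciferase reporter (2% hematocrit, 0.1% parasitemia final) were exposed to compounds in RPMI 1640 with 0.5% Albumax at 37 C, 5% CO2. Growth inhibition was scored as reduced luminescence.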
# SARS PLpro yeast: blocks SARS-CoV papain-like protease in a yeast assay; S. cerevisiae expressing SARS-CoV PLpro, growth rescue; Potency, µM (titrated, usually from 32.9 µM), for inactives: at the highest dose activity, positive = growth rescue, hits mostly activators; hit rate 0.19% among 330,000; AID 485353; calls by dose curve; further: potency means the concentration at half of the fitted maximal effect; 0% is about no effect; nearly all actives have a fitted effect of over 55% in size
# * marks the source's active call; other numbers are inactive results; i = inactive; ? = inconclusive; · = not tested or not shown; [ ] = dose if it differs, or a comment. Unless noted, the call rests on the fitted dose curve; in most records, active means well fitted curve in the direction sought with a large enough effect; inconclusive means small, poorly fitted or top-dose-only effect, or another doubt; inactive means no such curve, though single readings can be large; an effect the other way counts as inactive or inconclusive.
SMILES,Pf growth 96h,Sm TGR inh,HCMV inh,HCV inhibitor,Pf growth 48h,SARS PLpro yeast
O=C(Nc1cccc2c1CCCC2)c1cc([N+](=O)[O-])ccc1Cl,?,-24.2%,-104.8*,?,?,-0.1%
O=C(O)C1=C[C@@H](c2coc3ccccc3c2=O)C[C@@H](OCc2ccc(CO)cc2)O1,44.0%,-8.2%,32.1,?,6.8%,0.2%
Cc1nc2sc3c(NCc4ccco4)ncnc3c2c2c1COC(C)(C)C2,11.7µM*,?,-35.1,?,6.57µM*,-0.1%
Cc1ccc2c(CC(=O)NC3CCCc4ccccc43)coc2c1 (configuration not stated),-13.7%,-1.1%,?,?,-0.3%,-10.8%
CCOC(=O)C1(Cc2ccccc2)CCCN(Cc2cccc(C(C)=O)c2)C1 (configuration not stated),i,3.0%,-15.0,2.7%,?,-0.1%
CC(=O)NCc1ccc2[nH]c(C)cc2c1,-0.1%,39.8µM*,33.4,18.5%,14.4%,-1.7%
Cc1cc(C(=O)COC(=O)CC2Sc3ccccc3NC2=O)c(C)n1-c1cccc(C(F)(F)F)c1 (configuration not stated),-4.3%,-2.0%,?,?,?,0.4%
O=C(Nc1cccc(F)c1)N1CCc2nc(NCc3cccc(Oc4ccccc4)c3)ncc2C1,·,·,-77.8*,·,·,·
O=C(CCCn1c(SCc2cc(=O)n3ccccc3n2)nc2ccccc2c1=O)NCC1CCCO1 (configuration not stated),?,-6.1%,-37.7,0.8%,-22.8%,2.9%
COc1ccccc1NC(=O)CSc1nnc2c3ccccc3n(C)c2n1,·,11.8%,7.8,·,·,·
COc1ccccc1N1CCN(C2CCCN(C(=O)c3snnc3C)C2)CC1 (configuration not stated),13.1µM*,-1.2%,-20.8,18.1%,-0.4%,4.7%
CC(CN1CCN(C)CC1)OC(=O)c1ccc(Cl)cc1 (configuration not stated),?,0.0%,?,?,-17.6%,7.7%
COC(=O)Cc1ccc(OC2(C)CCN(Cc3ccc(-c4ccccn4)cc3)C2)cc1 (configuration not stated),·,·,-20.3,·,·,·
CC(C)CCn1nnnc1C(c1ccc(N(C)C)cc1)N1CCN(C(=O)c2ccco2)CC1 (configuration not stated),10.4µM*,44.7µM*,-15.7,12.9%,?,-16.9%
Cc1ccc(N2C(=O)C(Cl)=C(N3CCN(C)CC3)C2=O)c(C)c1,2.62µM*,?,-20.3,14.2%,?,-1.1%
CCN1CCOC(=O)C1CC(=O)Nc1cc(C)cc(C)c1 (configuration not stated),·,17.8µM*,13.9,·,·,·
O=C(c1ccc(OCCN2CCCCC2)cc1)c1c(-c2ccc(O)cc2)sc2cc(O)ccc12,2.33µM*,4.4%,-6.5,?,2.62µM*,-2.7%
CC(C)CC(=O)Nc1ccc2c3c(cccc13)CC2,-9.4%,4.8%,?,-5.0%,2.0%,14.2%
O[C@@H]1CCCN2CCc3c([nH]c4ccccc34)[C@H]12,·,·,9.3,6.2%,·,·
O=C(Nc1ccc(N2CCOCC2)cc1)c1ccc(Cl)c(S(=O)(=O)N2CCCCC2)c1,?,-25.0%,-62.5*,2.51µM*,10.4µM*,-1.3%
CC1=NNC(=O)/C1=C\c1cn(-c2ccccc2)nc1-c1ccccc1,-8.9%,·,-100.0*,11.2µM*,?,-5.2%
O=C(CCCn1c(SCC(=O)NCC2CCCO2)nc2ccccc2c1=O)NCc1ccccc1 (configuration not stated),9.28µM*,0.1%,1.2,6.2%,·,12.4%
O=C(Nc1ccccc1Cl)c1cccc(NS(=O)(=O)c2ccccc2)c1,·,-21.1%,·,-14.7%,15.1%,-11.3%
COc1ccc(-c2csc3ncnc(N4CCN(S(=O)(=O)c5ccc(C)cc5)CC4)c23)cc1,?,5.4%,-39.2,11.2µM*,11.7µM*,0.9%
CCOC(=O)C1(CCCc2ccccc2)CCN(CC(O)CO)CC1 (configuration not stated),?,11.2%,-23.0,?,?,-0.1%
SMILES,Pf growth 96h,Sm TGR inh,HCMV inh,HCV inhibitor,Pf growth 48h,SARS PLpro yeast
O=C(NCc1ccco1)Nc1nnc([C@H]2C[C@H](O)[C@@H](CO)O2)s1,·,·,-1.6,·,·,·
CCn1c(C)nc2cc(C(=O)N/N=C(\C)c3ccccc3O)ccc21,-5.8%,14.0%,3.7,10µM*,21.2%,-4.1%
CC[n+]1ccccc1/C=C1\Sc2ccc(C)cc2N1C,26.3%,-16.9%,-97.3*,6.31µM*,1.04µM*,-2.8%
Cc1cccc(-c2nc(CCNC(=O)c3ccc(Br)o3)cs2)c1,·,-2.9%,-29.2,·,·,·
CN(C)CCCNS(=O)(=O)c1ccc(-n2nnc3ccccc32)c([N+](=O)[O-])c1,?,-2.3%,-23.4,17.8µM*,0.0%,0.6%
CN(C)CCN(C(=O)c1ccc(N2C(=O)CCC2=O)cc1)c1nc2cc3c(cc2s1)OCCO3,0.0%,35.5µM*,73.6,·,100.0%,-1.4%
CCOc1ccc(NC(=O)C(c2ccccn2)N(C(=O)CCl)c2ccc(OCC)cc2)cc1 (configuration not stated),5.1%,44.7µM*,·,0.1%,-81.8%,13.9%
O=C(CCCN1C(=O)NC2(CCCC2)C1=O)Nc1ccc(F)cc1,15.8%,-5.6%,-9.5,-33.6%,?,1.2%
Cc1cc(C)n(-c2nc(Nc3ccccc3)nc(-n3nc(C)cc3C)n2)n1,-0.3%,7.2%,-4.0,-8.8%,?,-3.9%
COc1ccccc1NC(=O)c1ccc(NC(=O)CN2CCN(C(=O)c3ccco3)CC2)cc1,?,-9.5%,-23.5,?,-23.8%,3.0%
COc1ccc(NC(=O)N2c3ccc(OC)cc3[C@@H](NC(=O)OCc3ccccc3)[C@H](C)[C@H]2c2ccccc2)cc1,·,·,3.3,·,·,·
O=C(CSc1nnc(-c2cccnc2)n1Cc1ccco1)NCc1ccc2c(c1)OCO2,?,44.7µM*,-30.1,0.2%,3.5%,-0.4%
COc1ccc(NC(=O)c2cc(C3CCCCN3S(=O)(=O)c3ccccc3)on2)c(C)c1 (configuration not stated),·,·,-35.7,·,·,·
CC(C)Cn1nc(C(=O)NCc2ccccc2CN2CCCC2)c2ccccc2c1=O,?,28.2µM*,-24.2,?,?,-0.9%
COc1ccc(CNC(=O)C(=O)NCCC2CCCCN2S(=O)(=O)c2ccccc2)cc1 (configuration not stated),?,-0.1%,-36.2,?,11.7µM*,-11.7%
COc1cccc(N2CCN(C(=O)c3ccc(CS(=O)Cc4ccc(Cl)cc4)o3)CC2)c1 (configuration not stated),?,?,-17.2,?,-16.9%,·

# From PubChem BioAssay
